# Where “and” joins values, the source holds several entries; their conditions need not be identical. Identical values can stand only once. Some structures have more than one record in an assay (separate samples or runs), and their calls can disagree. Calls of active or inactive are those of the source. Rule for the calls: active = hit-call score of the fitted dose curve at least 0.9, where 1 is the maximum; inactive = score below 0.9.
# Assay: ATG_M_32_CIS: Attagene CIS-FACTORIAL HepG2 Assay for M32 Transcription Factor (Internal Marker) (AID 2282949);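 note: background control marker of the multiplexed CIS panel rather than a real target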
# Settings: HepG2 Attagene cis-factorial M32 reporter, mRNA; actives raise or lower the signal
# Summary of the method: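 Using DMSO as baseline, bidirectional curve fits were applied to reporter mRNA signals. These came from transiently transfected HepG2 cells exposed for 24 h, with RNA analysed by RT-PCR, FAM primer extension, HpaI digestion and CE.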
SMILES,outcome,AC50
CC1(C)C(C=C(Cl)Cl)C1C(=O)OCc1cccc(Oc2ccccc2)c1 (centres undefined),inactive,
CCCOC(=O)c1ccc(C(=O)OCCC)nc1,inactive,
O=C(Nc1ccc([N+](=O)[O-])cc1Cl)c1cc(Cl)ccc1O,inactive,
COc1nc(C)nc(NC(=O)NS(=O)(=O)c2ccccc2OCCCl)n1,inactive,
N#CSCSc1nc2ccccc2s1,inactive,
CCC(O)=C1C(=O)CC(C(=O)O)CC1=O (centres undefined),inactive,
CSC(=O)c1cccc2nnsc12,inactive,
C[C@]12C[C@H](O)[C@H]3[C@@H](CCC4=CC(=O)CC[C@@]43C)[C@@H]1CC[C@@H]2C(=O)CO,inactive,
O=C(O)C1(C(=O)Nc2ccc(Cl)cc2Cl)CC1,inactive,
COC(=O)c1ccc(I)cc1S(=O)(=O)NC(=O)Nc1nc(C)nc(OC)n1,inactive,
CC(=O)S[C@@H]1CC2=CC(=O)CC[C@]2(C)[C@H]2CC[C@@]3(C)[C@@H](CC[C@@]34CCC(=O)O4)[C@H]12,inactive,
CCNc1nc(N)nc(Cl)n1,inactive,
CC(C)CCCCCCc1ccc(O)cc1,inactive,18 µM (active) and 17.2 µM (active)
CCCCOC(=O)[C@@H](C)Oc1ccc(Oc2ccc(C(F)(F)F)cn2)cc1,inactive,
C#C[C@]1(O)CC[C@H]2[C@@H]3CCC4=CC(=O)CC[C@@H]4[C@H]3CC[C@@]21CC,inactive,
CCCCC(CC)COC(=O)c1ccccc1C(=O)O (centres undefined),inactive,
CCOC(=O)[C@H](C)Oc1ccc(Oc2nc3ccc(Cl)cc3o2)cc1,inactive,
CC(=O)[C@H]1CC[C@H]2[C@@H]3CCC4=CC(=O)CC[C@]4(C)[C@H]3CC[C@]12C,inactive,
